Compound activity as filed in PubChem BioAssay.
ssDAF12 agonist: S. stercoralis DAF-12 nuclear receptor activators, primary screen, cell-based, luminescence, HEK293, GRIP1 co-expression, lit1-tk-luc; HEK293 ssDAF-12/GRIP1 lit1-tk-luc reporter; % of 3 µM dafachronic acid response; activation, % at 6.8 µM; hit rate 1% among 370,000; AID 652126, 2013;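 active = activation above the mean over all tested compounds plus 3 SD, cut at about 0.9% in these data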;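 also: 0% = DMSO-only wells and 100% = 3 µM delta7-dafachronic acid wells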
hcDAF-12 act: H. contortus DAF-12 nuclear receptor activators, primary screen, cell-based, luminescence, HEK293, lit1-tk-luc reporter; HEK293 hcDAF-12 lit1-tk-luc reporter; 0% DMSO, 100% Δ7-dafachronic acid; activation, % at 6.8 µM; hit rate 1.4% among 370,000;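 active = activation above the mean of all tested compounds plus 3 SD, cut at about 5.5% in these data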;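 also: 100% = response to 3 µM Δ7-dafachronic acid high control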
DAX1 inh-1: DAX1 (NR0B1) inhibitors, primary screen, cell-based, HEK293, Gal4-DAX1, luciferase luminescence | Nuclear receptor subfamily 0 group B member 1 (Homo sapiens), P51843 | HEK293 Gal4-DAX1 luciferase reporter | inhibition, % at 6.75 µM | hit rate 0.99% among 340,000 | AID 504766, 2011;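 active = inhibition above the mean over all tested compounds plus 3 SD, cut at about 4.2% in these data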;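 also: 0% = DAX1-transfected cells with DMSO and 100% = empty-vector control cells with DMSO; inhibition shows as a rise in luminescence from relieved DAX1 repression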
AHR activator: AHR activators, primary screen, cell-based, luminescence, luciferase reporter, human; AHR-responsive luciferase reporter cells; activation, % at 5 µM; hit rate 2.5% among 320,000; in the data active = activation above about 47%;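 also: 0% = vehicle wells and 100% = reference agonist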
hgDAF12 agonist: H. glycines DAF-12 receptor agonists, primary screen, cell-based, luminescence, HEK293, GAL4 fusion, UAS-luciferase | HEK293 GAL4-hgDAF12 UAS-luciferase reporter, agonist luminescence; normalized to butyrate control | AID 687014, 2013 | hit rate 1.8% among 370,000 | activation, % at 6.8 µM | Nuclear hormone receptor DAF-12 (Heterodera glycines), GAL4 fusion;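 active = activation above a cutoff set at the mean of all screened compounds plus 3 SD, cut at about 10% in these data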;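 also: 0% = DMSO wells and 100% = sodium butyrate wells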
DAX1 inh-2: DAX1 (NR0B1) inhibitors on StAR promoter, primary screen, cell-based, luminescence, SF-1 (NR5A1), full-length DAX-1; HEK293T StAR-luciferase reporter, SF-1/DAX-1 repression relief; inhibition, % at 6.8 µM; hit rate 1.1% among 370,000;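 active = inhibition above the mean over all tested compounds plus 3 SD, cut at about 3.6% in these data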;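 also: 0% = DAX-1 cells with DMSO and 100% = cells lacking DAX-1 with DMSO; higher inhibition means more luminescence from relief of DAX-1 repression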
An asterisk follows results filed as active; x = no result given. Shown are actives, neighbours in structure and some others; about 5.7% of the full set was active somewhere.

SMILES	ssDAF12 agonist	hcDAF-12 act	DAX1 inh-1	AHR activator	hgDAF12 agonist	DAX1 inh-2
COc1ccc(NC(=O)C(c2ccccc2F)n2c(=O)c(-c3cc4ccccc4[nH]3)nc3ccccc32)cc1 (stereo unspecified)	1	4	x	x	12*	0
COCCNC(=O)CSc1nc2ccc(N3CCOCC3)cc2c(=O)n1CCc1ccccc1	-2	3	0	73*	1	0
COc1ccc(NC(=O)c2ccco2)c(OC)c1	-1	0	2	-1	2	1
Cc1ccc(S(=O)(=O)/N=C(/Nc2ccccc2C)c2ccccc2)cc1	-1	-1	0	-1	0	-1
CC1(C)CC(=O)C=C(c2ccc(COC(=O)c3ccccc3)cc2)C1=O	0	3	2	x	11*	3.9*
COc1ccc(N(CC(=O)Nc2ccc3c(c2)OCO3)S(=O)(=O)c2ccccc2)cc1OC	0	1	2	50*	-2	0
CC(C)=CCC/C(C)=C/COc1c2occc2cc2ccc(=O)oc12	-2	-1	3	69*	0	0
CN(CCc1cnn(C)c1)C(=O)C1CCC(=O)N(CC2CCCCC2)C1 (stereo unspecified)	-1	-2	1	-9	-2	-1
CCOc1ccccc1N=CC1=C(O)CC(c2ccccc2)CC1=O (stereo unspecified)	-2	0	1	20	-4	-1
O=C(COC(=O)/C=C/c1cccs1)Nc1nc(-c2ccccc2)cs1	0	5.8*	1	7	7	-1
CC(=O)c1ccc(NC(=O)CC(C)S(=O)(=O)c2ccc3c(c2)CCN3C(C)=O)cc1 (stereo unspecified)	-1	1	0	-1	0	4.1*
CCOc1ccc(S(=O)(=O)N2CCC(C(=O)N3CCCC3)CC2)cc1C	0	0	0	1	-2	-1
CCN(CC1CCCO1)C(=O)c1cc(COc2cc(C)c(Cl)c(C)c2)on1 (stereo unspecified)	1.5*	5	1	x	7	0
O=C(Nc1ccc2c(c1)OCCO2)C(c1ccnc2ccccc12)n1c(=O)c(-c2ccco2)nc2ccccc21 (stereo unspecified)	1.5*	5	x	x	7	3
COc1ccccc1NC(=O)CC1Nc2ccccc2NC1=O (stereo unspecified)	1	3	-1	56*	0	-1
COC(=O)/C(C#N)=C/c1c(N2CCN(c3ccc(OC)cc3)CC2)nc2c(C)cccn2c1=O	0	2	-2	32	4	1
Cc1cccc(C)c1NC(=O)C(NC(=O)c1ccccn1)c1ccc([N+](=O)[O-])cc1 (stereo unspecified)	-1	1	0	2	1	0
COC(=O)Cc1c(C(=O)OC)nnn1-c1ccc(OC(F)(F)F)cc1	-1	-1	1	2	0	0
Cc1ccc2c(c1)c1c3n2CCN(CCC(=O)O)C3CCC1 (stereo unspecified)	-1	0	1	-3	1	0
COc1ccccc1-c1nc(C#N)c(NCCCn2ccnc2)o1	-2	-3	2	70*	-1	0
Oc1ccc(N=Nc2ccc3c(c2)OCCO3)c(O)c1	-2	0	-5	15	-6	0
O=C1CCCC(O)=C1C1NCCc2ccccc21 (stereo unspecified)	-1	-1	1	-1	2	1
Cc1ccc(C)c(N2CCN(C(=O)CCc3nc(-c4ccccc4Br)no3)CC2)c1	-1	0	2	x	6	0
NC(=O)c1ncn([C@@H]2O[C@H](C(=O)N[C@H](Cc3ccccc3)C(=O)N3CCN(c4ccc(Cl)cn4)CC3)[C@@H](O)[C@H]2O)n1	-1	0	x	x	0	1
O=C(O)CC/C(=N\Nc1ccc(Cl)cc1)c1cccs1	0	5	-1	61*	3	0
CCOc1ccc(NC(=O)CN2C(=O)c3cccc4cccc2c34)cc1	0	4	x	x	12*	3
Cc1cc(C(F)(F)F)n2nc(-c3cccs3)cc2n1	1	3	2	19	5	0
CCOc1ccc(S(=O)(=O)N2CCCCC2)cc1NC(=O)Cc1cccs1	-1	1	0	3	-4	2
C=CC(=O)Nc1ccc(Nc2nc(NC3CCC(N(C)C)CC3)nc3c2ncn3C(C)C)cc1 (stereo unspecified)	x	x	-5	-4	x	x
